Reference: PubChem BioAssay (Tox21)
The source made the active and inactive calls. Calls follow the shape of the dose curve; as a rule, active = well fitted curve in the direction sought with a large enough effect in the repeat runs; inconclusive = weak or mixed curves; inactive = flat fitted curve, though single readings scatter.

experiment: qHTS assay to test for compound auto fluorescence at 535 nm (green) in HepG2 cells (AID 720675); settings: green autofluorescence 485/535 nm, 1 h; series mostly up to 91.3 µM; fluorescence, % of fluorescein control: at the top concentration
% is scaled to controls: 0 for no effect and ±100 for the full control effect.

SMILES	fluorescence, % of fluorescein control	outcome
Cn1c(N)nc2nc[nH]c2c1=O	0.0234% (inactive)	–
CCOC(=O)CC(=O)c1cc(F)c(Cl)nc1Cl	-0.0344% [at 95.7 µM] (inactive)	–
Cc1cccc(C(C)(C)C)c1O	-0.105% (inactive)	–
C=Cc1c(C)c2cc3[nH]c(cc4nc(cc5nc(cc1[nH]2)C(C)=C5CCC(=O)O)C(CCC(=O)O)=C4C)c(C)c3C=C	-0.0978% [at 46 µM] (inactive)	–
CCCCCCCCCC(=O)OCC	-0.0297% (inactive)	–
CC(C)CCCC(C)CCO (configuration not stated)	0.0053% (inactive)	–
N=C(N=C(N)N)N1CCOCC1	-0.084% [at 18.6 µM] (inactive)	–
CC(C)(C)c1ccc(S)cc1	0.0364% (inactive)	–
NC(=S)N/N=C/c1cccnc1	0.0037% [at 46 µM] (inactive)	–
COc1ccc2[nH]c(S(=O)Cc3ncc(C)c(OC)c3C)nc2n1 (configuration not stated)	-0.113% [at 46 µM] (inactive)	–
CC1=CC(=O)/C(=C(/C)O)C(=O)O1	-0.0141% (inactive)	–
O=[N+]([O-])c1cc[n+]([O-])cc1	0.0325% (inactive)	–
CC(CN)CCCN (configuration not stated)	0.117% (inactive)	–
CC(=O)NCCCS(=O)(=O)O	–	inactive
CC[C@]12CCCN3CCc4c(n(c5ccccc45)C(=O)C1)[C@@H]32	0.0406% [at 18.6 µM] (inactive)	–
CCCCCCCCCO	-0.0087% (inactive)	–

SMILES	fluorescence, % of fluorescein control	outcome
CC(=O)[C@@]1(O)CC[C@H]2[C@@H]3C[C@H](C)C4=CC(=O)CC[C@]4(C)[C@H]3CC[C@@]21C	0.16% [at 46 µM] (inactive)	–
C=CCCCCCC	-0.0119% (inactive)	–
CC(=O)O[C@H]1C[C@@H]2CC[C@@H]3[C@H](CC[C@@]4(C)[C@H]3C[C@H]([N+]3(C)CCCCC3)[C@@H]4OC(C)=O)[C@@]2(C)C[C@@H]1N1CCCCC1	-0.164% [at 46 µM] (inactive)	–
C=CC[N+]1([C@H]2C[C@H]3[C@@H]4CC[C@H]5C[C@H](OC(C)=O)[C@@H](N6CCCCC6)C[C@]5(C)[C@H]4CC[C@]3(C)[C@H]2OC(=O)CC)CCCCC1	0.125% [at 46 µM] (inactive)	–
Cc1c(Cn2ccnc2)c2ccccc2n1CCC(=O)O	-0.109% [at 46 µM] (inactive)	–
CC[C@H](C)[C@H](N)C(=O)O	-0.108% [at 46 µM] (inactive)	–
Nc1nc(CC(=O)O)cs1	-0.139% (inactive)	–
OCC1CC2CC1C1CCC(CO)C21 (configuration not stated)	0.085% (inactive)	–
FC(F)(F)C(F)(F)C(F)(F)C(F)(F)C(F)(F)C(F)(F)CCI	0.131% [at 46 µM] (inactive)	–
CCN(CCO)CCCC(C)Nc1ccnc2cc(Cl)ccc12 (configuration not stated)	-0.0123% [at 46 µM] (inactive)	–
Nc1nc(N)c(-c2ccccc2)s1	-0.0554% [at 46 µM] (inactive)	–
NCCCOCCOCCOCCCN	0.0976% (inactive)	–
Cc1ccc(C(=O)C(C)CN2CCCCC2)cc1 (configuration not stated)	–	inactive
CC(C)(C)C1CCCCC1O (configuration not stated)	-0.0221% (inactive)	–
CCN(CC)CCc1nc(-c2ccccc2)no1	0.0159% [at 18.6 µM] (inactive)	–
Cc1cc(CC(=O)O)c(C)n1-c1ccc(Cl)cc1	0.416% [at 46 µM] (inactive)	–
